The results in this text go back to PubChem BioAssay (NCATS).

SMILES strings stand for the structures. Results filed as inconclusive are left out. Some compounds were tested as several samples or in several runs, with calls that do not always agree. The source made the active and inactive calls. Unless noted, calls come from the whole dose curve; as a rule, active = well fitted curve in the direction sought with a large enough effect; inconclusive = small, poorly fitted or top-dose-only effect, or another doubt; inactive = no such curve, though single readings can be large; an effect the other way counts as inactive or inconclusive.

Assay [1] deals with Zika virus NS2B-NS3 protease. The assay can be described thus: Primary screen GU AMC qHTS for Zika virus inhibitors (AID 1347154).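 Note: 0% = no-inhibitor control and -100% = no-enzyme control; nearly all actives have a fitted effect of over 70% in size.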 The method in brief:
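Fluorogenic AMC-substrate cleavage by noncovalent NS2B-NS3 protease complex (25 nM, pH 8.0 Tris buffer with Tween 20) followed for 15 minutes at room temperature (~20% conversion). Percent inhibition from ex340/em450 signal change, fitted by 4-parameter Hill equation.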
(qHTS replaces the single test concentration by a dilution series.)

A short description of assay [2]: Counterscreen qHTS for small molecule stabilizers of the endoplasmic reticulum resident proteome: GLuc-NoTag assay (AID 1508627).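 Note: 0% = thapsigargin alone and -100% = DMSO vehicle control.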 The gist of the method:
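Counterscreen line: SH-SY5Y-GLuc-NoTag cells, treated with compound 19 hr before a 4 hr, 100 nM thapsigargin calcium depletion. Secreted Gaussia luciferase in the medium was measured by luminescence after coelenterazine was added (0.07x final), with cells unlysed.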

Assay [3] can be described thus: Confirmatory qHTS for small molecule stabilizers of the endoplasmic reticulum resident proteome: Secreted ER Calcium Modulated Protein (SERCaMP) assay (AID 1508628). Note: nearly all actives have a fitted effect of over 40% in size. Note: potency is the fitted concentration of half-maximal effect. The gist of the method: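 Reporter secretion upon ER calcium depletion (100 nM thapsigargin, 4 h, 37C) is measured as medium luminescence with coelenterazine, after 16 h compound pretreatment of SH-SY5Y-GLuc-SERCaMP cells; primary at three concentrations up to 38.3 uM, follow-up at 11 (up to 76.6 uM).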

The nature of assay [4]: Primary qHTS for inhibitors of nuclear receptor binding SET domain protein 2 (NSD2) in an RCH-ACV wild type WT cells (2C) (AID 1645877). Note: % is set by controls: 0 for no effect and ±100 for the full control effect; nearly all actives have a fitted effect of over 70% in size.
Assay [5] addresses Cytochrome P450 3A4 (Homo sapiens) (UniProt P08684). The assay can be described thus: qHTS Assay for Inhibitors and Substrates of Cytochrome P450 3A4 (AID 884). Note: % is set by controls: 0 for no effect and ±100 for the full control effect; nearly all actives have a fitted effect of over 50% in size. The method in brief:
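Luminescent readout of luciferin produced by CYP3A4 (20 nM) dealkylation of Luciferin-PPXE, 25 uM (its KM). NADPH-driven reaction ran 60 min at RT after 10 min compound preincubation; data scaled to 57 uM ketoconazole as 100% inhibition.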

The target of assay [6] is Cytochrome P450 1A2 (Homo sapiens) (UniProt P05177). Description: p450-cyp1a2 (AID 410; calls by dose curve; note: potency is the fitted concentration of half-maximal effect;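 for activity change, negative = inhibition: -100% = full effect of reference inhibitor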). The gist of the method: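 Luminescent demethylation readout: Luciferin-ME (100uM, equal to Km) turned over by 20nM CYP1A2 for 60 min at room temperature after NADPH regeneration addition, following 10 min compound preincubation. Normalization used 57 uM furafylline as full inhibition.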
Chain of Cytochrome P450 1A2 (Homo sapiens) (P05177 whole entry, looked up): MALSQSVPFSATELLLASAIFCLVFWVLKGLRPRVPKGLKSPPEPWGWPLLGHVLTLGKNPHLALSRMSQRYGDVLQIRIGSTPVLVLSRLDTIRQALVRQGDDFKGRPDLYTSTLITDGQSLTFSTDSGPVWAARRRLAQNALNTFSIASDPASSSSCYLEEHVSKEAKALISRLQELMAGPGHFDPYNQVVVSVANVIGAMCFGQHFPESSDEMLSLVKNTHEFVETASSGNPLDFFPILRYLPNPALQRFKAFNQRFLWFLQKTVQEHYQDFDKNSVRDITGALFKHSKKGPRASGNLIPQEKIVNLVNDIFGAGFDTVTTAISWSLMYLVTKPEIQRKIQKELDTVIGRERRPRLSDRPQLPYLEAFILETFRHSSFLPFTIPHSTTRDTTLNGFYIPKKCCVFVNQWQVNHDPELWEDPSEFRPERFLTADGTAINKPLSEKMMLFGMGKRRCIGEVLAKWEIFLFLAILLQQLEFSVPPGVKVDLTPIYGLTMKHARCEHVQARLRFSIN

The target of assay [7] is Glucocorticoid receptor (Homo sapiens) (UniProt P04150). Description: GR-GFP Redistribution (AID 450;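 active = compounds whose dose series gives a full or clear partial fitted curve of increased nuclear translocation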; note: potency is the fitted concentration of half-maximal effect). The note with it: U2OS GR-GFP nuclear translocation, laser cytometry, 2 h.
Chain of Glucocorticoid receptor (Homo sapiens) (P04150 whole entry, looked up): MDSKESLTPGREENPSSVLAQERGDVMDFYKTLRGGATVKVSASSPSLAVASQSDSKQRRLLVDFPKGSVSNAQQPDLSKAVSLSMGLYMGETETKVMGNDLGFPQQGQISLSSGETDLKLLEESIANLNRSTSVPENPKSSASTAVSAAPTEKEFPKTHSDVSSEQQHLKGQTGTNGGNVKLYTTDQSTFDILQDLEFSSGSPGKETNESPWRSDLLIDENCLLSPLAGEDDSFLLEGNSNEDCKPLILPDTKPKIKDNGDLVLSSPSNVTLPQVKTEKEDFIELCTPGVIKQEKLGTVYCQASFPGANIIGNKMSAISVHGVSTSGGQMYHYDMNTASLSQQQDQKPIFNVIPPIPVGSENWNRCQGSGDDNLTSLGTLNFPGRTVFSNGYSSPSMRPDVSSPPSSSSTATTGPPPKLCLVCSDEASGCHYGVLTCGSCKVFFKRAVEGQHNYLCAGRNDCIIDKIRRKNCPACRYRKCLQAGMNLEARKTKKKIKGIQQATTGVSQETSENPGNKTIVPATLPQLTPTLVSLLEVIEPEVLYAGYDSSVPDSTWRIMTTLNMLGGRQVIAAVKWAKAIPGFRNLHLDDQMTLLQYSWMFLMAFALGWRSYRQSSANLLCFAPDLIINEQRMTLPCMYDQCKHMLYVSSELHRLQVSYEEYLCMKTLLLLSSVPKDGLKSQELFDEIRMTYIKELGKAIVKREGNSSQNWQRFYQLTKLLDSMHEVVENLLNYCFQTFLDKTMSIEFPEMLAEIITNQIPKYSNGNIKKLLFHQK
Assay [8] has the same target. Description: GR-EFC Redistribution (AID 451; calls by dose curve; note: potency is the fitted concentration of half-maximal effect). The following applies: CHO-K1 GR-EFC translocation, beta-gal luminescence, 2 h. The gist of the method:
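Translocation of GR-ED fusion to nuclear EA restores b-gal, read by luminescence after 1 h room-temperature detection. Engineered CHO-K1 biosensor cells, 1,000/well, exposed 2 h at 37 C to titrations up to 46 uM final.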

For assay [9], the target named is Mitogen-activated protein kinase 10 (Mus musculus) (UniProt Q61831). Description: JNK3 AlphaScreen Assay (AID 530; active = well fitted curve in either direction with a large enough effect, not every such curve was filed as active;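 note: kinase came from lysate of stimulated human HepG2 cells; signal reports phosphorylation of biotinylated GST-cJun 1-79 at Ser73 with 10 µM ATP; % is set by controls: 0 for no effect and ±100 for the full control effect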). The gist of the method: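 qHTS titrations with 15 min compound pre-incubation before adding ATP (10 uM final). Read-out: AlphaScreen of Ser73-phosphorylated biotin-GST-cJun using HepG2 lysate JNK3 activated by IL-1β and TNFα.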
Assay [10] addresses Cytochrome P450 2D6 (Homo sapiens) (UniProt P10635). The assay can be described thus: qHTS Assay for Inhibitors and Substrates of Cytochrome P450 2D6 (AID 891). Note: potency is the fitted concentration of half-maximal effect; nearly all actives have a fitted effect of over 60% in size. The gist of the method: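 Luminescent read-out of luciferin formed by 5 nM human CYP2D6 demethylating 30 uM Luciferin-ME EGE (Km level) over 60 min at room temperature after NADPH regeneration addition. Data normalized to full inhibition by 1.43 uM quinidine.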

Assay [11] has as its target DNA dC->dU-editing enzyme APOBEC-3G (Homo sapiens) (UniProt Q9HC16). Description: qHTS for inhibitors of Vif-A3G interactions: Validation (AID 588379). Note: 0% is about no effect. The gist of the method: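 Yellow fluorescence (Ex 488, Em 500-530) of Vif-coexpressing HeLa A3G-eYFP cells, scanned by Acumen cytometer, reports blocked A3G degradation. Cells plated at 700/well overnight at 37 deg C before compound addition, then a further overnight compound incubation at 37 deg C.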

Assay [12] can be described thus: AP1 Signaling Pathway (AID 357; active = well fitted curve in either direction with a large enough effect, not every such curve was filed as active;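 note: ME-180 reporter cells stimulated with EGF at its EC50 level; % is set by controls: 0 for no effect and ±100 for the full control effect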). The following applies: ME-180 AP-1-bla reporter, EGF-induced, beta-lactamase ratio, 5 h; at 38 µM (top of the series). The method in brief: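 AP-1-bla ME-180 cells, Opti-MEM + 0.5% dialyzed FBS, plated overnight 37 °C. Cpd titration + EC50 EGF, 5 h 37 °C. CCF4 2.5 h RT; ex 405, em 460/530 ratio → %activity, AC50.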
Assay [13] in a line: NFAT Signaling Pathway (AID 444; active = well fitted curve in either direction with a large enough effect, not every such curve was filed as active;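 note: carbachol stimulus at about its EC50 of 1 µM final; % is set by controls: 0 for no effect and ±100 for the full control effect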). The note with it: Jurkat NFAT-bla M1, carbachol, beta-lactamase ratio, 5 h; at 38 µM (top of the series). The method in brief: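 Read-out: CCF4 FRET ratio (460 nm/530 nm) after 1 h RT dye loading, used for %activity and AC50 from titration series. Cells: Jurkat NFAT-β-lactamase/M1 line, treated with compound plus 1 uM carbachol for 5 h, 37 °C.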

Assay [14] is described as follows: Stat Signaling Pathway (AID 446; active = well fitted curve in either direction with a large enough effect, not every such curve was filed as active;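 note: ME-180 cervical cancer cells given 40 pM IL-6 alongside compound; SIE-controlled beta-lactamase reporter measured as 460/530 nm FRET emission ratio; % is set by controls: 0 for no effect and ±100 for the full control effect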). The note with it: ME-180 (cervical carcinoma) SIE beta-lactamase reporter, IL-6 stimulated, 5 h; at 38 µM (top of the series). The method in brief:
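Emission at 460 and 530 nm (excitation 405 nm) reports SIE-controlled beta-lactamase in ME-180 cells. Cells received compound with 40 pM IL-6 for 5 hrs at 37 C; data scaled between 300 pM IL-6 and 125 nM JAK-inhibitor controls.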

Assay [15] deals with 3',5'-cyclic-AMP phosphodiesterase 4B (Homo sapiens) (UniProt Q07343). Description: qHTS Assay for Inhibitors of PDE-IV (AID 607; active = well fitted activation curve with a large enough effect in the main read-out, with a control signal flat, not every such curve was filed as active; note: % of control where 0% means no effect). The gist of the method: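 The readout is membrane depolarisation from a cAMP-sensing CNG channel, detected with a potential dye at ex 535/em 590. Cells were HEK293-derived (endogenous PDE-IV) at 1000 cells/well, titrated up to 22.9 uM final.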
Chain of 3',5'-cyclic-AMP phosphodiesterase 4B (Homo sapiens) (Q07343 whole entry, looked up): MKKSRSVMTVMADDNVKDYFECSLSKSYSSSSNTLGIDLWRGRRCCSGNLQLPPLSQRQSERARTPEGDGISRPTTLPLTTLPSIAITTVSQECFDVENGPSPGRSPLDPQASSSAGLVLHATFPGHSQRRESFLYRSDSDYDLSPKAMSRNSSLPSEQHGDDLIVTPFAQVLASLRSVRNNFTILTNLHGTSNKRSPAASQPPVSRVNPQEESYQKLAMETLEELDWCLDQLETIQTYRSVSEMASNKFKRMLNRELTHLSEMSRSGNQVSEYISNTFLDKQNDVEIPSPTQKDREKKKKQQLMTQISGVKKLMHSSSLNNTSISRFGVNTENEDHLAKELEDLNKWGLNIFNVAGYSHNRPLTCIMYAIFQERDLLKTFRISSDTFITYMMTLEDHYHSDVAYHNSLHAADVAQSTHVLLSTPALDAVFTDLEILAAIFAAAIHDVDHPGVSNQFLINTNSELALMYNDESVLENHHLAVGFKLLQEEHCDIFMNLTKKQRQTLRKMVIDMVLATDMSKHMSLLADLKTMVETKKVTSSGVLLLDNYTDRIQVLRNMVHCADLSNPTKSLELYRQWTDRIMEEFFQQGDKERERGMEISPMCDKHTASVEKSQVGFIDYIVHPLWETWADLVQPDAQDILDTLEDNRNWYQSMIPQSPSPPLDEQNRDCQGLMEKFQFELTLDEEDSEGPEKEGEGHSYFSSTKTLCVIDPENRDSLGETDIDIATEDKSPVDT
Assay [16] has as its target Guanine nucleotide-binding protein G(i) subunit alpha-1 (Homo sapiens) (UniProt P63096). The assay can be described thus: qHTS Assay for Inhibitors of RGS12 GoLoco Motif Activity (Green Fluorophore) (AID 879).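 Note: 0% = labeled peptide with Gαi1 and full inhibition = labeled peptide alone without protein; negative values mean loss of peptide binding seen as reduced polarization.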 The method in brief: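 A drop in FITC polarization marked displacement of the FITC-tagged RGS12 GoLoco peptide (10 nM) from Gαi1 (50 nM). Compounds were incubated 10 min at room temperature in Tris pH 7.5 buffer containing 150 mM NaCl, 0.1 mM GDP and 0.05% NP40; unlabeled peptide titration served as control.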

Assay [17] deals with Cytochrome P450 2C9 (Homo sapiens) (UniProt P11712). Description: qHTS Assay for Inhibitors and Substrates of Cytochrome P450 2C9 (AID 883). Note: % is set by controls: 0 for no effect and ±100 for the full control effect; nearly all actives have a fitted effect of over 60% in size. The gist of the method: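 Luminescent read-out of deoxyluciferin hydroxylation, normalized to 57uM sulphaphenazole (AC100). Reaction: 10nM enzyme, 100uM Luciferin-H (equal to KM), 25mM KPO4, 10 min compound preincubation, then 60 min with NADPH regeneration, both at 37C.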

The target in assay [18] is Cytochrome P450 3A4 (Homo sapiens) (UniProt P08684). The assay can be described thus: qHTS Assay for Activators of Cytochrome P450 3A4 (AID 885). Note: nearly all actives have a fitted effect of over 65% in size. The gist of the method: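 Activators are scored by enhanced luminescence from CYP3A4 conversion of luciferin-PPXE (25uM, equal to KM) to luciferin, after 60 min at RT with an NADPH-regenerating system.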
Chain of Cytochrome P450 3A4 (Homo sapiens) (P08684 whole entry, looked up): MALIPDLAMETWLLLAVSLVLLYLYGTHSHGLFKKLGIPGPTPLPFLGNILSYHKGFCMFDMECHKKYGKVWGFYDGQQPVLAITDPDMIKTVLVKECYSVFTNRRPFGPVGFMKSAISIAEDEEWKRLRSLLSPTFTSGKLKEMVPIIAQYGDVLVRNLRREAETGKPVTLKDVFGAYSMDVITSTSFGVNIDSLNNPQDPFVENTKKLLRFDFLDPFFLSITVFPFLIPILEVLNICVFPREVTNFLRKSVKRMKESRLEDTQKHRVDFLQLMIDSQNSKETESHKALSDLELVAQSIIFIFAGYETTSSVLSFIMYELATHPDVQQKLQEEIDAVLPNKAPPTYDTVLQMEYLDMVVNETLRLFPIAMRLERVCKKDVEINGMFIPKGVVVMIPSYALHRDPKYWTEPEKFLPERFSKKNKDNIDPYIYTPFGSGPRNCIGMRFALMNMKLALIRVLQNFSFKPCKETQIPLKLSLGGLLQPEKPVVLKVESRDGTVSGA
Assay [19] in a line: Confirmation and Secondary Assay for Modulators of Hemoglobin Beta Chain Splicing at IVS2 654 locus (AID 910).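 Note: HeLa cells stably carrying EGFP split by mutant beta-globin IVS2-654 intron; % of control where 0% means no effect.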 The method in brief: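 Readout: per-well total peak green fluorescence (488 nm ex, 500–520 nm em) from objects 5–250 µm, reflecting correct splicing of an EGFP-654 reporter. Compounds were applied for 2 days at 37 °C to overnight-plated HeLa EGFP-654 cells; controls were DMSO and 500 nM IVS2-654 PNA.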

A short description of assay [20]: Confirmation and Secondary Assay for Modulators of Hemoglobin Beta Chain Splicing at IVS2 705 locus (AID 930).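 Note: HeLa cells stably expressing the EGFP-705 splicing reporter; GFP fluorescence per well restored by corrected splicing of the IVS2-705 intron in EGFP; % of control where 0% means no effect.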 The method in brief:
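Read-out: total peak GFP fluorescence per well (488 nm excitation, 500-520 nm emission) by laser-scanning cytometry. Cells: HeLa EGFP-705 splicing reporter, 2 days compound exposure in Optimem/2% FCS.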

The target of assay [21] is Pyruvate kinase (Leishmania mexicana) (UniProt Q27686). The assay can be described thus: qHTS Validation Assay for Inhibitors of Leishmania Mexicana Pyruvate Kinase (AID 945).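 Note: 0% = DMSO only neutral control wells.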 The gist of the method:
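Luminescent ATP detection (PKLight) after a 1 h room-temperature reaction of 0.2 nM LmPYK E451W mutant with 0.5 mM PEP and 0.1 mM ADP at pH 7.2. Activity is normalized to DMSO-only control wells.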

Assay [22] has as its target Pyruvate kinase PKM (Homo sapiens) (UniProt P14618). Description: qHTS Assay for Activators of Human Muscle Pyruvate Kinase (AID 954; active = well fitted curve in the direction sought with a large enough effect, not every such curve was filed as active;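 note: 0% = uninhibited enzyme and -100% = no enzyme or full thiadiazolimine inhibition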). The method in brief:
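PKM2, human, >95% pure, 0.1 nM; PEP 0.5 mM (Km), ADP 0.1 mM; 50 mM imidazole pH 7.2, 50 mM KCl, 0.01% Tween 20, 0.05% BSA; 1 h RT; luciferase luminescence readout.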

In assay [23] the target is Alpha-galactosidase A (Homo sapiens) (UniProt P06280). Description: Counterscreen for Glucocerebrosidase Inhibitors: qHTS Assay for Human alpha-Galactosidase at pH 4.5 (AID 992). Note: 0% is about no effect. The gist of the method: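 Fluorogenic 4-MU alpha-D-galactoside (80 uM) hydrolysis, 2 nM enzyme, pH 4.5 citrate buffer + 0.005% Tween-20; 20 min RT; NaOH/glycine pH 10 stop; Ex365/Em440. Compounds titrated 0.7 nM–77 uM; Hill-equation AC50.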
Chain of Alpha-galactosidase A (Homo sapiens) (P06280 whole entry, looked up): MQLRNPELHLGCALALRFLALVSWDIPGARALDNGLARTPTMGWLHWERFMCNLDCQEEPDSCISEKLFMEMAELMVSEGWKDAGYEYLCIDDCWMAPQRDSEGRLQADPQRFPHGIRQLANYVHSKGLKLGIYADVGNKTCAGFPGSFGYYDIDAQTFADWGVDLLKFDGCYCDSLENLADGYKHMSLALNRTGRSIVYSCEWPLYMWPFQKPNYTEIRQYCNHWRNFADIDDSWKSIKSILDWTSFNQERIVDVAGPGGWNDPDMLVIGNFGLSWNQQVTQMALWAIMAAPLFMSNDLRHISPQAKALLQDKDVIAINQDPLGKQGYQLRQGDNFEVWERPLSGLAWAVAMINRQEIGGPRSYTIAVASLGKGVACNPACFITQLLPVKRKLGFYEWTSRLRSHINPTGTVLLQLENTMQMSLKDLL

In assay [24] the target is alpha-glucosidase (Oryza sativa, rice) (UniProt Q653V4). The assay can be described thus: Counterscreen for Glucocerebrosidase Inhibitors: qHTS Assay for Rice alpha-Glucosidase at pH 5.0 (AID 997).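 Note: 0% = full activity with enzyme and -100% = basal without enzyme.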 The gist of the method:
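Endpoint fluorogenic assay at pH 5.0: compounds (0.7 nM to 77 uM) titrated against 4 nM rice enzyme and 400 uM 4-MU-alpha-glucoside for 20 min at room temperature; NaOH/glycine stop, read ex 365/em 440 nm, Hill-fitted AC50.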
A general note: The purpose of a counterscreen is to sort out artefacts and off-target activity.

Assay [25] is described as follows: qHTS Assay for Lipid Storage Modulators (AID 1519; calls by dose curve). The note with it: Drosophila S3 cells, BODIPY lipid droplet/cell ratio, laser cytometry, cells loaded with oleic acid. The gist of the method:
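Cells seeded at 5,000 per well were treated with compounds over a concentration series and loaded with oleic acid (400 uM, as added). Lipid droplet fluorescence (488 nm excitation, 500-530 nm channel) was read by laser-scanning cytometry and normalized to 20 uM Triacsin C.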

Chain of DNA dC->dU-editing enzyme APOBEC-3G (Homo sapiens) (Q9HC16 whole entry, looked up): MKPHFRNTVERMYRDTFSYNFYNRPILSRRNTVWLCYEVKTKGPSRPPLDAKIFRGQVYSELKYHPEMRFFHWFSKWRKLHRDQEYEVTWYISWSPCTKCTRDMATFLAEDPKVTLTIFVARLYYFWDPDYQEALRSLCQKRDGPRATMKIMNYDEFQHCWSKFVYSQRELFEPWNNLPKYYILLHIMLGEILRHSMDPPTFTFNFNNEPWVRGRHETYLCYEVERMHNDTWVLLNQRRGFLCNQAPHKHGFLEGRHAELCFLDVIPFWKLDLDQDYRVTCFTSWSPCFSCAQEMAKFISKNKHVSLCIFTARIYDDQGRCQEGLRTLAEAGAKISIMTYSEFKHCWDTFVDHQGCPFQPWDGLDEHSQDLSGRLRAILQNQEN
Chain of Pyruvate kinase PKM (Homo sapiens) (P14618 whole entry, looked up): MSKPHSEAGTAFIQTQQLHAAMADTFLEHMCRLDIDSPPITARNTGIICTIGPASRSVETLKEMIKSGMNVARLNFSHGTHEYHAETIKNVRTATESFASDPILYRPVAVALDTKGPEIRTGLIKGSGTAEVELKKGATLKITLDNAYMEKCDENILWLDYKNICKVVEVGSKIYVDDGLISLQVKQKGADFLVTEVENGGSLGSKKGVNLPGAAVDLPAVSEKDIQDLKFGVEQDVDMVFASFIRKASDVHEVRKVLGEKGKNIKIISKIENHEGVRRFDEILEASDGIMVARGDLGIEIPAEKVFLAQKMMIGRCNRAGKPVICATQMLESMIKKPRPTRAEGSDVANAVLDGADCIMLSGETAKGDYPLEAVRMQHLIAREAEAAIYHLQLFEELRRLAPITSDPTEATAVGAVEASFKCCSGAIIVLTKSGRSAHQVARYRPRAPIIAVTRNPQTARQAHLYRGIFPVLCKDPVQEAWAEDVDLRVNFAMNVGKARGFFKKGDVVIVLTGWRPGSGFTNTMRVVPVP
Chain of Cytochrome P450 2D6 (Homo sapiens) (P10635 whole entry, looked up): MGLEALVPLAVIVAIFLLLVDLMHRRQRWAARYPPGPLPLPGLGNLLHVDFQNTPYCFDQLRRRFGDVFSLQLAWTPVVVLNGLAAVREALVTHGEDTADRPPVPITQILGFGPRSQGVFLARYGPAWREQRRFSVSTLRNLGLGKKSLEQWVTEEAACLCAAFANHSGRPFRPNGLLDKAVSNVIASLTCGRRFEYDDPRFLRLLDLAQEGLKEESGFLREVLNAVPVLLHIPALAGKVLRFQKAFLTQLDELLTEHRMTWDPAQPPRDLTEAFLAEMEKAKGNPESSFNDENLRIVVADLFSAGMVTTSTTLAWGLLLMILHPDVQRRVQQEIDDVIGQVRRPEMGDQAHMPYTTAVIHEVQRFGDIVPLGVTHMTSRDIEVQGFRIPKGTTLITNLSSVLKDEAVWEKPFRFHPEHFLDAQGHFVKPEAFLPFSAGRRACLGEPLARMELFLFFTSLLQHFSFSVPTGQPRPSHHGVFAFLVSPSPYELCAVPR
Chain of Guanine nucleotide-binding protein G(i) subunit alpha-1 (Homo sapiens) (P63096 whole entry, looked up): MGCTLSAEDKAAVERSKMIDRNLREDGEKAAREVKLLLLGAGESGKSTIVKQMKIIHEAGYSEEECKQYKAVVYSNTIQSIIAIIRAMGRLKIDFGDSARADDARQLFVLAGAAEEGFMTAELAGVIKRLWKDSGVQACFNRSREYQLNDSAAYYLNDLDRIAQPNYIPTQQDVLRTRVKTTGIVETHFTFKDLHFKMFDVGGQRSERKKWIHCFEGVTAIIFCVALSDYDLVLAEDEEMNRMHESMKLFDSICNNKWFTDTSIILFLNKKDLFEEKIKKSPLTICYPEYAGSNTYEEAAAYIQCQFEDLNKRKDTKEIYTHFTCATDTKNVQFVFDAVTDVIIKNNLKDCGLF

With `CC(C)N1CCN(c2ccc(C(=O)c3c(-c4ccc(O)cc4)sc4cc(O)ccc34)cc2)CC1`, the Potency result in [1] and in assay [2] was “inactive” in each case.
Consider `C=C[C@H]1CN2CCC1C[C@@H]2C(O)c1ccnc2ccc(OC)cc12` (some centres undefined), for which the Potency result in [1], in [2] and in assay [4] was “inactive” throughout. Also, in assay [3], the Potency is 39.8 µM (active) and inactive.
For `CCCCCCCCCCCCCCCC(=O)OC(CO)CO`, the Potency result in assay [5], in assay [1], in assay [2] and in assay [3] was “inactive” in each case.
With `COc1ccc(Cl)cc1N=Nc1ncc[nH]1`, the Potency in [6] is 0.631 µM (active); in [7], > 46 µM (inactive); in assay [8] it was > 46 µM (inactive); in assay [10], 2.51 µM (active); in [3], 35.5 µM (active). Besides, the Potency result in assay [9], in assay [11], in assay [1] and in assay [2] was “inactive” throughout.
Regarding `N=C(CC(O)COc1ccccc1-c1ccccc1)N1CCCCC1` (centres undefined), the Potency result in [1] and in assay [3] was “inactive” throughout.
Turning to `Oc1cc2c(cc1O)[C@H](c1ccccc1)CNCC2`, the activity change, negative = inhibition in assay [12] was -11.5% (inactive); in assay [13] it was -1.81% (inactive); in assay [25] (at 57.5 µM (top of the series)) it was -0.123% (inactive). The Potency result in assay [6], in assay [15], in [17], in assay [18], in [21] and in assay [11] was “inactive” in each case. The Potency entry in assay [1], in [2] and in assay [3] was “inactive” throughout. The activity, negative = inhibition in assay [14] is 0.446% (inactive). The Potency in assay [7] and in [8] was > 46 µM (inactive) each time. The outcome in [16], in assay [19], in assay [20], in assay [22], in [23] and in assay [24] was inactive. Further, the max response in [25] (measured here: cell count channel max response) was 4.46%; in assay [25] (measured here: lipid channel max response), 3.98%.
